Laboratory results: the supplement of paper PMC11732987, “Enantioselective OTUD7B fragment discovery through chemoproteomics screening and high-throughput optimisation” (Communications Chemistry, 2025)

How the values were obtained:
Test in all cases: log2 ratio of Biotin-Ahx-Ub-VS probe labelling (fragment/DMSO); higher = less target engagement (more negative = stronger competition), active = hit call of the paper (q ≤ 0.05, log2 ratio ≤ -1)
Details in all cases: compound concentration: 200 uM; treatment time: 3 h
[1] = biological target: USP16 (UniProt Q9Y5T5)
How it was run: (§1)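 Average log2 ratios of fragment over vehicle were obtained by unpaired t-test from global-median-normalised Spectronaut label-free quantities. Proteins with ≥2 unique peptides were included. HEK293T lysate (495 µg per sample) was treated in triplicate with fragment at 200 µM or vehicle for 3 h, then with Biotin-Ahx-Ub-VS at 0.5 µM final for 1 h, and labelled DUBs were NeutrAvidin-enriched and run by diaPASEF LC-MS/MS.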

[2] = biological target: T1, USP19 (UniProt O94966)
T1 sequence (whole entry): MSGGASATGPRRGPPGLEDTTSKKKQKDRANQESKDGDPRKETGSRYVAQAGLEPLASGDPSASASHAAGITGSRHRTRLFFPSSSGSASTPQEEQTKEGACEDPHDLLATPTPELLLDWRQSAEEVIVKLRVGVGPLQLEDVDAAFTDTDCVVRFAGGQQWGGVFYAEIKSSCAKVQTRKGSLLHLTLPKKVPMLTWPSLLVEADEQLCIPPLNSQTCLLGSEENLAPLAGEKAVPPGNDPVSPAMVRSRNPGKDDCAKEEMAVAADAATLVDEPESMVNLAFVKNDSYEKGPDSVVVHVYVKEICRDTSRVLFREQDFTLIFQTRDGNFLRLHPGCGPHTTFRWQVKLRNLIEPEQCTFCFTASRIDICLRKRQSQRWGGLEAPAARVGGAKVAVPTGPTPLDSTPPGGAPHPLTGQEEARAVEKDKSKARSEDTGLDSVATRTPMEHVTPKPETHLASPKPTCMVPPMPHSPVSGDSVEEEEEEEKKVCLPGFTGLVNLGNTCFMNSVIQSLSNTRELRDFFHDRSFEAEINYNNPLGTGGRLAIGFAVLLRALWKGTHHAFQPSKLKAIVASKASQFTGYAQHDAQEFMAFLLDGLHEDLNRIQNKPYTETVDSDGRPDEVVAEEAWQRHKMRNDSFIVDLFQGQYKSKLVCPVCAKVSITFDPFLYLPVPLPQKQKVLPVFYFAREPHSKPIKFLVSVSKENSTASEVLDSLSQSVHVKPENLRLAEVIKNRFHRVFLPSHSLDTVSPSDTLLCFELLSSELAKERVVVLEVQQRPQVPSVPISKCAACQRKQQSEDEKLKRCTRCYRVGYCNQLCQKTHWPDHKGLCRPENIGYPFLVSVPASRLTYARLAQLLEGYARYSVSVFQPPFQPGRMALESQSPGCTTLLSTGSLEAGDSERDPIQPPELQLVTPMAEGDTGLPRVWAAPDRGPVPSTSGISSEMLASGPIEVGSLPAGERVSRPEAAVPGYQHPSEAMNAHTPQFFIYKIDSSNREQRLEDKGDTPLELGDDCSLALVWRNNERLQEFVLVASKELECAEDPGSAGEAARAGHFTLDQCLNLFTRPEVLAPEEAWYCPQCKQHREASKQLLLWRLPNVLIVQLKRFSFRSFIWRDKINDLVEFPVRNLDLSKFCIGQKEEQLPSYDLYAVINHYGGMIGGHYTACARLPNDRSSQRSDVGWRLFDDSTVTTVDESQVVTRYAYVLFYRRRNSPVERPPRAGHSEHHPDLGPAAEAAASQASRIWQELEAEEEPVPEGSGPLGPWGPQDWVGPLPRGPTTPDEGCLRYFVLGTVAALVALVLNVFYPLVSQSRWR
How it was run: as §1

[3] = biological target: USP24 (UniProt Q9UPU5)
How it was run: as §1

[4] = biological target: T2, USP25 (UniProt Q9UHP3)
T2 sequence (whole entry): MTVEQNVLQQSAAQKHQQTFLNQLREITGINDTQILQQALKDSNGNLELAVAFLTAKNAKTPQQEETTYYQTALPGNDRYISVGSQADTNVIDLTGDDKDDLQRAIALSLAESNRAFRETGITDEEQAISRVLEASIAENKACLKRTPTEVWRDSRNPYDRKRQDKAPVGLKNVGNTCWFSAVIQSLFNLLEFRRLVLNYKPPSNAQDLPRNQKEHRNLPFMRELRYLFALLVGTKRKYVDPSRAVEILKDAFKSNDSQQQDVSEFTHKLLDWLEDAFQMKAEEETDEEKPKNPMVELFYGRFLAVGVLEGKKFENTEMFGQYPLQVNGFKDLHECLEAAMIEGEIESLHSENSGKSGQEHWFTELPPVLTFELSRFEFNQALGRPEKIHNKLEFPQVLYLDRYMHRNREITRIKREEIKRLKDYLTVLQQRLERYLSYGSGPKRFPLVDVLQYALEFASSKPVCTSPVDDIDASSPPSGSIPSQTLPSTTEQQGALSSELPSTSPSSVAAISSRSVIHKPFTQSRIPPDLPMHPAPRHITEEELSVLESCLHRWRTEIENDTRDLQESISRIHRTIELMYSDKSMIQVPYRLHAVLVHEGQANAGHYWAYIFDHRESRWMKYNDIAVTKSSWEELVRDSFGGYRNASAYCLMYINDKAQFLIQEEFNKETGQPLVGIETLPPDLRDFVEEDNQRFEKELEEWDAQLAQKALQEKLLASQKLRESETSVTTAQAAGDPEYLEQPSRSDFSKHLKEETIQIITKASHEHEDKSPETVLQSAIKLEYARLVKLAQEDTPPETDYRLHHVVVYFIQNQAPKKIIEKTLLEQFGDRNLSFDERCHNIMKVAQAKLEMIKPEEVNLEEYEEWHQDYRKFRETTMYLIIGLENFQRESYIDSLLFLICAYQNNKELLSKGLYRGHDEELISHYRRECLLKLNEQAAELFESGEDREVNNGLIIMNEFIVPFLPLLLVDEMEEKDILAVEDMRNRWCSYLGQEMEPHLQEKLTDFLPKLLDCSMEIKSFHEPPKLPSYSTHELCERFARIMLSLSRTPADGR
How it was run: as §1

[5] = biological target: T3, USP28 (UniProt Q96RU2)
T3 sequence (whole entry): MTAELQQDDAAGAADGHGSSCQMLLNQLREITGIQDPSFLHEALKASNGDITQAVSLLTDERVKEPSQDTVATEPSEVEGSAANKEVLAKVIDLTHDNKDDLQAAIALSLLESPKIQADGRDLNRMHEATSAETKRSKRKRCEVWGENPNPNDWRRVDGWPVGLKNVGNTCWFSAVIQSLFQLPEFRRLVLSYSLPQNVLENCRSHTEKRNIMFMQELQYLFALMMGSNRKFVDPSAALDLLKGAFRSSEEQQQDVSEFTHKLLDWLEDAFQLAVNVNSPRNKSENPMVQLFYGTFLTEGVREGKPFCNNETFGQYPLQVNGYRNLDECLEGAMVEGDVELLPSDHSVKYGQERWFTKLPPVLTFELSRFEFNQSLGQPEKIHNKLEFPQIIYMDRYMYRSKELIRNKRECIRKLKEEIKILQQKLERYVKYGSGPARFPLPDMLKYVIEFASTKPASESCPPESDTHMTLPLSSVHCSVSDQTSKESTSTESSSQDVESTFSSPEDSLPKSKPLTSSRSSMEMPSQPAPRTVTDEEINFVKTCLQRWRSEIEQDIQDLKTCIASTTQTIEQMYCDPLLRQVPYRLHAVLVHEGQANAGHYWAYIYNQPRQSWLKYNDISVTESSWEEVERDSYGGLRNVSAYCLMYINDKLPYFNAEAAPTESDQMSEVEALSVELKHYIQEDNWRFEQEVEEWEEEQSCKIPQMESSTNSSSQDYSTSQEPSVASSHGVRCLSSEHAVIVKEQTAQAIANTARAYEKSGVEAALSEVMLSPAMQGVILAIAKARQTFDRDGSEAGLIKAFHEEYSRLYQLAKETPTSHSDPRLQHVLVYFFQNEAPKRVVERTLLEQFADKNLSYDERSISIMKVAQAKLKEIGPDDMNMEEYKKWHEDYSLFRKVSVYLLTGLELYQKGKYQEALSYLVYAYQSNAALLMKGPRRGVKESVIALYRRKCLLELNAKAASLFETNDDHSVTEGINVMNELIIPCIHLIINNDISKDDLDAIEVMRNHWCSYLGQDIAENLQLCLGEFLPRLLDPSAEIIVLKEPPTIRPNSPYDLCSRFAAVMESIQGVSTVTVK
How it was run: as §1

Measured: log2 ratio of Biotin-Ahx-Ub-VS probe labelling

Chain of USP16 (Q9Y5T5 whole entry, looked up, the tested form may be a part): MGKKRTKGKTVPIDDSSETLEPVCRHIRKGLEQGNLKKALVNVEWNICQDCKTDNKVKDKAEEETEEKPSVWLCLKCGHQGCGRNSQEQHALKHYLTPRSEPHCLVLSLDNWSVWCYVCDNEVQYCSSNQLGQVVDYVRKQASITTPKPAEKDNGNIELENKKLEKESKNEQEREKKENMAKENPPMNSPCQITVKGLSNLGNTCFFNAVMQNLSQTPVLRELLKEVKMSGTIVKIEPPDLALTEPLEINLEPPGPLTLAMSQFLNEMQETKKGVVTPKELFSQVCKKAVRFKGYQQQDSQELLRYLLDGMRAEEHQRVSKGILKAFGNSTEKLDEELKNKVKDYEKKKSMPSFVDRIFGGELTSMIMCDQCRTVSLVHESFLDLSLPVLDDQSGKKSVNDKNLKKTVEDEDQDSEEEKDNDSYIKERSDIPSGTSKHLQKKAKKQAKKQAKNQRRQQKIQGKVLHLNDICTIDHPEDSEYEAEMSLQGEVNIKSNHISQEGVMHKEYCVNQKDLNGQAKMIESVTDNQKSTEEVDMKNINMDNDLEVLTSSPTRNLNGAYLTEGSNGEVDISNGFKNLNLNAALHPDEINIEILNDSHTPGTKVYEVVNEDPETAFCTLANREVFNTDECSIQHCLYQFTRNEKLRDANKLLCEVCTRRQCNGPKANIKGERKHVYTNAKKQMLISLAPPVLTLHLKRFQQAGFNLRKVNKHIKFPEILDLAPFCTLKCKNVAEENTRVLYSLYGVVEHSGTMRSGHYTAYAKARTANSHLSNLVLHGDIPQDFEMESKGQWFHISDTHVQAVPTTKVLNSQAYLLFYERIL
Chain of USP24 (Q9UPU5 whole entry): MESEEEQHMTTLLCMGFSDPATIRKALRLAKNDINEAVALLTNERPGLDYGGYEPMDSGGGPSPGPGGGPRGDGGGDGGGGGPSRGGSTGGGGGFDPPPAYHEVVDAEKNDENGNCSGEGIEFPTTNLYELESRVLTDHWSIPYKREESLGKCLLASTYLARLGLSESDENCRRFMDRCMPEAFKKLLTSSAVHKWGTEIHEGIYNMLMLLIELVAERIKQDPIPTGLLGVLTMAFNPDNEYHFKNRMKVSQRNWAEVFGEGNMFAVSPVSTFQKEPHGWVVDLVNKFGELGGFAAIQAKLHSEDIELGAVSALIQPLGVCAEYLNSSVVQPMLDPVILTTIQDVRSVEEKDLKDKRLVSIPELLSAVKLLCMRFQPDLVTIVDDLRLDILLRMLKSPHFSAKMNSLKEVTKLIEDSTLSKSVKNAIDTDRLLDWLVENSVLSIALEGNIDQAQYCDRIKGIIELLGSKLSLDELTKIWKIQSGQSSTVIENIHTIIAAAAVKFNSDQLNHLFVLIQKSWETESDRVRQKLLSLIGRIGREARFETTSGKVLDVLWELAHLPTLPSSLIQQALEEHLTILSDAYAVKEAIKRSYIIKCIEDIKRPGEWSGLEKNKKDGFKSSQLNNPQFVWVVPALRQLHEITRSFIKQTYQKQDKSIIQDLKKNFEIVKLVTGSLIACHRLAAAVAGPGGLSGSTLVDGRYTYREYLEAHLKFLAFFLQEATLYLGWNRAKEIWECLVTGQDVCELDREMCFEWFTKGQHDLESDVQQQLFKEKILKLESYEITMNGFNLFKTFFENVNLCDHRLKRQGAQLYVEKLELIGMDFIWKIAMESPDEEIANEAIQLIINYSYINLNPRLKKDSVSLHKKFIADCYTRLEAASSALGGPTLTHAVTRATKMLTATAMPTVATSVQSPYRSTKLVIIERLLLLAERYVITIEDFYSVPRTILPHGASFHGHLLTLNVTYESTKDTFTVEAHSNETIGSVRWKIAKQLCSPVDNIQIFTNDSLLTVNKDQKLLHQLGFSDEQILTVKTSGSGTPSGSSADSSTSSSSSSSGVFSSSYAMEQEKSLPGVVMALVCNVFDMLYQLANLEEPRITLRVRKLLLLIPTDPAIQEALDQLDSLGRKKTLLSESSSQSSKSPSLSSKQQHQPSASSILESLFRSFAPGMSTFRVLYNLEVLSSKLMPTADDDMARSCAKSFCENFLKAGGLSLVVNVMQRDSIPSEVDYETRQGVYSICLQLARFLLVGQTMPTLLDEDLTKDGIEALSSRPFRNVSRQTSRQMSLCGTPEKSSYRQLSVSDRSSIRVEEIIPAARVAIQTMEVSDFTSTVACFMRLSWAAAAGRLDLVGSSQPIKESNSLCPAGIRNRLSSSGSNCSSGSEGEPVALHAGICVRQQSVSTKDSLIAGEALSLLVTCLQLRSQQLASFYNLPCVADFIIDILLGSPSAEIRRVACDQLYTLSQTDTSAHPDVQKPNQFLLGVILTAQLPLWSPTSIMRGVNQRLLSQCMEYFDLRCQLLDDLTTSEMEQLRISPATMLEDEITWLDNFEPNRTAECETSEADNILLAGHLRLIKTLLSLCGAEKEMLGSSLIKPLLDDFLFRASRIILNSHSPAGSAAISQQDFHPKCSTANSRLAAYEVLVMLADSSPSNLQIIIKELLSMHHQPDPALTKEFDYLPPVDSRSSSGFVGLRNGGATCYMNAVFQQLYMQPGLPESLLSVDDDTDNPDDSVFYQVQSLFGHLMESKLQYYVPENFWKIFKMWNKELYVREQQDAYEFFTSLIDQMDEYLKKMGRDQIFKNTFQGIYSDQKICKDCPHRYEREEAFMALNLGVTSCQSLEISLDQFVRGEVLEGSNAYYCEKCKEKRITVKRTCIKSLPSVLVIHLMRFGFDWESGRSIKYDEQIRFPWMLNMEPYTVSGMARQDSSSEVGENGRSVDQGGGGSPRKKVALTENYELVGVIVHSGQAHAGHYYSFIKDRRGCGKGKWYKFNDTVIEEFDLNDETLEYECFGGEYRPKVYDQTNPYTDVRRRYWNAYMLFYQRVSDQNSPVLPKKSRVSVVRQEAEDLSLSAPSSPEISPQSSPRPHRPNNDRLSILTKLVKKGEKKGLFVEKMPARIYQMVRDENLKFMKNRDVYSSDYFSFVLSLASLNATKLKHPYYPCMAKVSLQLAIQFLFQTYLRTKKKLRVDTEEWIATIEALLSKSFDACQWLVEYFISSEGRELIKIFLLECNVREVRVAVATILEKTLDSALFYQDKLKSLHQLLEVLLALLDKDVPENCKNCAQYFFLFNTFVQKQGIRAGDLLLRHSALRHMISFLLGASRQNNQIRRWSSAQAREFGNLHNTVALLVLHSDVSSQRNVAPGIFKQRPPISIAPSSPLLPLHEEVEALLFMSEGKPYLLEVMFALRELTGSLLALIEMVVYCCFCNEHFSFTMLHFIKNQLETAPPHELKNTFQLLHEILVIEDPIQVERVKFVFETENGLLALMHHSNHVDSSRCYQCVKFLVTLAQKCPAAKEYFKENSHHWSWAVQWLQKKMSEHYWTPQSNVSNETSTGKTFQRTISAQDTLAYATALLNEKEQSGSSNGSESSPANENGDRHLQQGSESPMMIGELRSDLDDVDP

O=C(CCl)NCC1(c2ccccc2)CC1
inactive: [1] 0.0406 | [2] -0.058 | [3] -0.208 | [4] -0.366 | [5] -0.447
